# According to article PMC7862700, “An all-to-all approach to the identification of sequence-specific readers for epigenetic DNA modifications on cytosine”:
# Key:
# Assay in all cases: DAPPL (digital affinity profiling via proximity ligation, sequencing); 10 mM Tris-HCl pH 7.5, 50 mM NaCl, 1 mM DTT, 4% glycerol, room temperature, 30 min; GST-TFs on glutathione beads, 16-mer random dsDNA library, 0.1% formaldehyde crosslink after washing; high values mean tight binding
# Conditions in all cases: protein: recombinant; tags: N-terminal GST; dsDNA, one strand shown
# FLI1 = target: T1, FLI1 (Homo sapiens, UniProt Q01543 1-452)
# T1 sequence: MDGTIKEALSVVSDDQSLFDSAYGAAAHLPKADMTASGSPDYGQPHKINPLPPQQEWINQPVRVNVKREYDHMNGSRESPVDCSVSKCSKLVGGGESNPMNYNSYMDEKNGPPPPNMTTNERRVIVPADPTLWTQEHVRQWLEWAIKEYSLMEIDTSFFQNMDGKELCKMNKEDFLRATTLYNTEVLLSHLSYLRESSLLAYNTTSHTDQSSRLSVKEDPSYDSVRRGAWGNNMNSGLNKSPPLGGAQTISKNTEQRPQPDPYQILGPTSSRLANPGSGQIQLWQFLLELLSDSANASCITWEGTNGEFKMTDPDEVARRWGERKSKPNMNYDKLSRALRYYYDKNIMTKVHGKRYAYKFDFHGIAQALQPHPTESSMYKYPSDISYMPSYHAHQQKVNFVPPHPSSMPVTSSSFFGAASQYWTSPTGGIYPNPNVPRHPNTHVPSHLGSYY
# Summary of the method: (§1)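 Binding signal is each hexamer's read frequency for a factor divided by its frequency in the tag-only sample. The factors were GST-fused human transcription factors from yeast, captured on glutathione beads, DNA-barcoded and pooled with that sample. Pools were incubated with 200 nmole of a random double-stranded 16-mer DNA library in Tris/NaCl/DTT/glycerol buffer at room temperature for 30 min, then washed, crosslinked with 0.1% formaldehyde, proximity-ligated with BsaI/T4 ligase (1 h, 37 °C), PCR-amplified and sequenced on an Illumina NextSeq500.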
# ELK1 = target: T2, ELK1 (Homo sapiens, UniProt P19419 1-428)
# T2 sequence: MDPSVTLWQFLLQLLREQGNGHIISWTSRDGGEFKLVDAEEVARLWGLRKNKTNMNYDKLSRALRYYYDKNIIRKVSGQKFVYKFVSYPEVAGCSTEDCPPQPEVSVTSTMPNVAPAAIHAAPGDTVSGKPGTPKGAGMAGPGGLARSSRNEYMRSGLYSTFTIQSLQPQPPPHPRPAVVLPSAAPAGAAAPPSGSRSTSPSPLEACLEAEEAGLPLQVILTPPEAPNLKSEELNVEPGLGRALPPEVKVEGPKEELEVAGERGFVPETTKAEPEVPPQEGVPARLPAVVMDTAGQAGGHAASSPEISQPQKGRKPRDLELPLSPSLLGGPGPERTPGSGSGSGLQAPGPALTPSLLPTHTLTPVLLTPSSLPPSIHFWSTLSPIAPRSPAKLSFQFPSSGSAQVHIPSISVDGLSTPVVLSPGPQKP
# Summary of the method: as §1
# GABPA = target: T3, GABPA (Homo sapiens, UniProt Q06546 1-454)
# T3 sequence: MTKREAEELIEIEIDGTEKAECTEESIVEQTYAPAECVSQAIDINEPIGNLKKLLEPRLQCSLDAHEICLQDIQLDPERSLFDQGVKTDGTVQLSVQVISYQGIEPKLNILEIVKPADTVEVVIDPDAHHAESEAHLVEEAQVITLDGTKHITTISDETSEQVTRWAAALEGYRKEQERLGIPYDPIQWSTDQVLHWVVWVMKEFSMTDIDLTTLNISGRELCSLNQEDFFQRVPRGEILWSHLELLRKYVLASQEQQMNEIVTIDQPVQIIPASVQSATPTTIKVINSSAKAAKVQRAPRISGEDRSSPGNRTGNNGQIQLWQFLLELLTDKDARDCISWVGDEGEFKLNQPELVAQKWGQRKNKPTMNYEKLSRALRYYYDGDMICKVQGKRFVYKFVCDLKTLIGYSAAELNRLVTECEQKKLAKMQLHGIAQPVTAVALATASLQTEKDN
# Summary of the method: as §1
# ELF1 = ELF1 (Homo sapiens, UniProt P32519 1-619)
# Summary of the method: as §1
# EHF = target: T4, EHF (Homo sapiens, UniProt Q9NZC4 1-300)
# T4 sequence: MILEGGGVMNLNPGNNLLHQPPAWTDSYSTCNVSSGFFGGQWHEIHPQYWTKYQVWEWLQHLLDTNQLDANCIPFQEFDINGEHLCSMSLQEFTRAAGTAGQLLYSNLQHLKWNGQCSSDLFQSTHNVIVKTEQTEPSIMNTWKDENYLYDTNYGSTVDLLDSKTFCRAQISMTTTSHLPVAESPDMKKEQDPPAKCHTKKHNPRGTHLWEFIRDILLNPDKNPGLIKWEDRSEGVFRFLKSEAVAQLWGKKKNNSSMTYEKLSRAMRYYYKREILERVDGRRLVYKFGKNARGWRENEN
# Summary of the method: as §1
# SPI1 = SPI1 (Homo sapiens, UniProt P17947 1-270)
# Summary of the method: as §1
# SPIC = target: T5, SPIC (Homo sapiens, UniProt Q8N5J4 1-248)
# T5 sequence: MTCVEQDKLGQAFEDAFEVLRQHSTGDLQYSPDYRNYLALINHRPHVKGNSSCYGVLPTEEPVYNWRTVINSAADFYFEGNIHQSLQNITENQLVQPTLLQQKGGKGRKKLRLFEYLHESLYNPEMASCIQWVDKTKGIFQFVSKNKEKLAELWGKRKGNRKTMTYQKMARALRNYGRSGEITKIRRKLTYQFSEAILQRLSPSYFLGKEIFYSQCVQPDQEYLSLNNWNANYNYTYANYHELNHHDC
# Summary of the method: as §1
# ELF4 = ELF4 (Homo sapiens, UniProt Q99607 1-663)
# Summary of the method: as §1
# ELK4 = target: T6, ELK4 (Homo sapiens, UniProt P28324-2 1-405)
# T6 sequence: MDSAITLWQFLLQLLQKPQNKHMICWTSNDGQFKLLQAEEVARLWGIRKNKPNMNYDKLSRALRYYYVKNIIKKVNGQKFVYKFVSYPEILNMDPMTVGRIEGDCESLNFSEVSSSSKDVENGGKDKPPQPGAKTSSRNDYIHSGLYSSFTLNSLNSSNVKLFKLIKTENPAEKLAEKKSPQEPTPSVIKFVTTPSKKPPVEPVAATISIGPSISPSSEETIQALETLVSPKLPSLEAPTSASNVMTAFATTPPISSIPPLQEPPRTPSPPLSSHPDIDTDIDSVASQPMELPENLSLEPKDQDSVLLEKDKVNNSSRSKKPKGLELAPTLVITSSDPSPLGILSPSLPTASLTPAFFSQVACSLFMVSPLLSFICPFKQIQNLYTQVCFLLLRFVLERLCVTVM
# Summary of the method: as §1
# ETV2 = target: T7, ETV2 (Homo sapiens, UniProt O00321 1-342)
# T7 sequence: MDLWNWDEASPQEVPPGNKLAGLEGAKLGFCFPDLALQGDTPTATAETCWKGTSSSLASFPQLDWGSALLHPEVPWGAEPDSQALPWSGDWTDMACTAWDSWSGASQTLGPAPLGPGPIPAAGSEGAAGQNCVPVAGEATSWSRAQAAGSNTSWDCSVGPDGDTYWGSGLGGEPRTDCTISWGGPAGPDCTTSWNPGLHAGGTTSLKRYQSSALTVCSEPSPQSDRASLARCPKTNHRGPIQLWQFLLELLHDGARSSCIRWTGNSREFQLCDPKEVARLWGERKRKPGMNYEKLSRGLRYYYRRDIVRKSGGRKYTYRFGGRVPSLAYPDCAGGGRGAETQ
# Summary of the method: as §1
# ELF3 = target: T8, ELF3 (Homo sapiens, UniProt P78545 1-371)
# T8 sequence: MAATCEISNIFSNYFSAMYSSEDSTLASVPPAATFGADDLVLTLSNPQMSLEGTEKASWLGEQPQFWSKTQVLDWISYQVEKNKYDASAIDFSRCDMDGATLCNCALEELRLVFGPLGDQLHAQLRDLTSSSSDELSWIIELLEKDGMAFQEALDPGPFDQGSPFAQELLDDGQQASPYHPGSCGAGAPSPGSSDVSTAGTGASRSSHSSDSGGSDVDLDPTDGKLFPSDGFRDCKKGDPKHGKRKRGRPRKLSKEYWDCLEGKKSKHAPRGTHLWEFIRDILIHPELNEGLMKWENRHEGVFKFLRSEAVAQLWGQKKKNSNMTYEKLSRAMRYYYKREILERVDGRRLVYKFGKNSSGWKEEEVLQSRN
# Summary of the method: as §1
# CRX = CRX (Homo sapiens, UniProt O43186 1-299)
# Summary of the method: as §1
# ETV1 = ETV1 (Homo sapiens, UniProt P50549 1-477)
# Summary of the method: as §1
# ETS2 = target: T9, ETS2 (Homo sapiens, UniProt P15036 1-469)
# T9 sequence: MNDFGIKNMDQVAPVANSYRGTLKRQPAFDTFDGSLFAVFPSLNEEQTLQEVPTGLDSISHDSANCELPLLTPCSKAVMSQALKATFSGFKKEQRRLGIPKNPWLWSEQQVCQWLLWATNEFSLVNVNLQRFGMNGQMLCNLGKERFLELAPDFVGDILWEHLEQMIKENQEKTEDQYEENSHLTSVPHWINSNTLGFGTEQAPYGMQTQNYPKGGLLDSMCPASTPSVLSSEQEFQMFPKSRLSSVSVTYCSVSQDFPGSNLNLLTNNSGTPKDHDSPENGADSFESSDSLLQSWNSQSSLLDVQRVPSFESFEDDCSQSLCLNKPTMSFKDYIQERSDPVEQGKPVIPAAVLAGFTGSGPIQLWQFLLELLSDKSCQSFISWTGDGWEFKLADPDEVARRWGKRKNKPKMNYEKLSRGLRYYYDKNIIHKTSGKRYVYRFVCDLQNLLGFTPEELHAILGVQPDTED
# Summary of the method: as §1
# ETV7 = target: T10, ETV7 (Homo sapiens, UniProt Q9Y603 1-341)
# T10 sequence: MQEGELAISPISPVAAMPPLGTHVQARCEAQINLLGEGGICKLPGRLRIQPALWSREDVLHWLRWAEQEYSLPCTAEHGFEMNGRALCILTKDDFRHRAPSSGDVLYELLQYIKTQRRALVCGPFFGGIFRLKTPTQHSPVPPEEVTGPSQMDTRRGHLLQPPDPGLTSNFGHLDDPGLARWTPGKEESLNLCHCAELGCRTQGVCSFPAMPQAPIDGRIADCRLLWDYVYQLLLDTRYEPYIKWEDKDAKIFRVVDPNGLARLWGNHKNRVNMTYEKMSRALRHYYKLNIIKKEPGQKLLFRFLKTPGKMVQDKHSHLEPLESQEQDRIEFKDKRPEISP
# Summary of the method: as §1
# ETV3 = target: T11, ETV3 (Homo sapiens, UniProt P41162-2 1-143)
# T11 sequence: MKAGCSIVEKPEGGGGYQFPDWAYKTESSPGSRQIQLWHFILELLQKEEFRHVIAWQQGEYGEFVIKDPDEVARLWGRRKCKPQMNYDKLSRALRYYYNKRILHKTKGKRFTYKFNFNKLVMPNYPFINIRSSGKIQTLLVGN
# Summary of the method: as §1
# Chain of CRX (O43186 whole entry): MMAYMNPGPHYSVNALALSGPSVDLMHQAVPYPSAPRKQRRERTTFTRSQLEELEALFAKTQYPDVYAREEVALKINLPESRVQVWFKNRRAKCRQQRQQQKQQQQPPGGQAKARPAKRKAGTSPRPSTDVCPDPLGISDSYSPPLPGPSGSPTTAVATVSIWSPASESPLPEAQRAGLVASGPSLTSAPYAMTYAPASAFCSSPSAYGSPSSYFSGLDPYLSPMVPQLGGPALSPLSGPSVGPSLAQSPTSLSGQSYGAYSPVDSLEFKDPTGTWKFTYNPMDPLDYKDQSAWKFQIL
# Chain of ELF4 (Q99607 whole entry): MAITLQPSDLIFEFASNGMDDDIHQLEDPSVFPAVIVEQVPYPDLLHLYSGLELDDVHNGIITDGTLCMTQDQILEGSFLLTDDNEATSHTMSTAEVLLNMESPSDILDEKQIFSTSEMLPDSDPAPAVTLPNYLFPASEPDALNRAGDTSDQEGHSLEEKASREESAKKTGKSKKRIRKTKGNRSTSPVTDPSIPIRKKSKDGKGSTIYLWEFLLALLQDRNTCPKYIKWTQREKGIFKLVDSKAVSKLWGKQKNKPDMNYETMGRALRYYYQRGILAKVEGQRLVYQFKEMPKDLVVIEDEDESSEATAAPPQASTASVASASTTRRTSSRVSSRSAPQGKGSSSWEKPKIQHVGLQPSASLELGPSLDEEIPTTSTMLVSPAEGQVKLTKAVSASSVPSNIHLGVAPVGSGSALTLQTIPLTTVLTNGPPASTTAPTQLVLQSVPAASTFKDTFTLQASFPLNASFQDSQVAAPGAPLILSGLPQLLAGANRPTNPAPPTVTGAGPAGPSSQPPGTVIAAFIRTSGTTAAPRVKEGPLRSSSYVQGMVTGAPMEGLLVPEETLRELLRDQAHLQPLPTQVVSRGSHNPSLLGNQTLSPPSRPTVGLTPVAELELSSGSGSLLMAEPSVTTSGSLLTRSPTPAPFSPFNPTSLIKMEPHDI
# Chain of ETV1 (P50549 whole entry): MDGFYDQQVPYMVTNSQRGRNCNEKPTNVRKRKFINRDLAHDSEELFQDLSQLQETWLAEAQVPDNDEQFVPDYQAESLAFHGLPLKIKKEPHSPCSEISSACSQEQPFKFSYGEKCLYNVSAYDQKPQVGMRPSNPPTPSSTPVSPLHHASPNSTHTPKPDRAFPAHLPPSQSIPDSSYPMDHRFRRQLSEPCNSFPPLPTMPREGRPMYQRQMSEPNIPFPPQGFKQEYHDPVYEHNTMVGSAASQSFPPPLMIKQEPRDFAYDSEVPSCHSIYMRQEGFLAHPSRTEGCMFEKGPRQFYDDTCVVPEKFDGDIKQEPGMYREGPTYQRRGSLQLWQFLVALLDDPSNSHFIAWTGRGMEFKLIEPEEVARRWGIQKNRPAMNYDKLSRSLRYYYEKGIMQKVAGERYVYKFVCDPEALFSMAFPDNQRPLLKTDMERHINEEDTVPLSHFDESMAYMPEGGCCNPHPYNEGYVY
# Chain of ELF1 (P32519 whole entry): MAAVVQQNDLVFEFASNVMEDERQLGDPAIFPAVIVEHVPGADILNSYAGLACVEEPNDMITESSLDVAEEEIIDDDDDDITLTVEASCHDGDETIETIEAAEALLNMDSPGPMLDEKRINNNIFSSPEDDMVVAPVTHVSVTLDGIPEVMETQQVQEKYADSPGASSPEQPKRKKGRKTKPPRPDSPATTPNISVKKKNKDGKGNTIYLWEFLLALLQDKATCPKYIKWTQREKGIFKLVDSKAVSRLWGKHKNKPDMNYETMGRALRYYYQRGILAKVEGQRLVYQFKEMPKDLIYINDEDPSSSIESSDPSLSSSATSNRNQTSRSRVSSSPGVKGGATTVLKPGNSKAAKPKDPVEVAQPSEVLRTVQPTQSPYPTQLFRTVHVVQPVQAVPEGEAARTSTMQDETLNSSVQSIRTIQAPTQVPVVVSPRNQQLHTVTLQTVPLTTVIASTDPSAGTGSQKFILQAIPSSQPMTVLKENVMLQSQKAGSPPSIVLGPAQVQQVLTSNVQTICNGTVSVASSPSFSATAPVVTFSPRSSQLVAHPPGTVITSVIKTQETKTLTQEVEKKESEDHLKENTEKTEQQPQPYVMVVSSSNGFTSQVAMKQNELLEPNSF
sequence,measurement,setting,value
AGCTGA,binding signal,FLI1,"1.02 fold enrichment (6-mer frequency, TF over GST control)"
same,binding signal,ELK1,"1.07 fold enrichment (6-mer frequency, TF over GST control)"
same,binding signal,GABPA,"1.01 fold enrichment (6-mer frequency, TF over GST control)"
same,binding signal,ELF1,"1.1 fold enrichment (6-mer frequency, TF over GST control)"
same,binding signal,EHF,"1.11 fold enrichment (6-mer frequency, TF over GST control)"
same,binding signal,SPI1,"1.01 fold enrichment (6-mer frequency, TF over GST control)"
same,binding signal,SPIC,"1.14 fold enrichment (6-mer frequency, TF over GST control)"
same,binding signal,ELF4,"1.01 fold enrichment (6-mer frequency, TF over GST control)"
same,binding signal,ELK4,"1.02 fold enrichment (6-mer frequency, TF over GST control)"
same,binding signal,ETV2,"1.08 fold enrichment (6-mer frequency, TF over GST control)"
same,binding signal,ELF3,"1.14 fold enrichment (6-mer frequency, TF over GST control)"
same,binding signal,CRX,"1.11 fold enrichment (6-mer frequency, TF over GST control)"
same,binding signal,ETV1,"1.08 fold enrichment (6-mer frequency, TF over GST control)"
same,binding signal,ETS2,"1.04 fold enrichment (6-mer frequency, TF over GST control)"
same,binding signal,ETV7,"1.09 fold enrichment (6-mer frequency, TF over GST control)"
same,binding signal,ETV3,"1.05 fold enrichment (6-mer frequency, TF over GST control)"
